Data on 40 compounds can be found in PubChem BioAssay (NCI).

Molecules are shown by their SMILES. Compounds without any hit were thinned out: in the full panel of roughly 83,000, 20% have a hit.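 Each cell line was grown in a 96-well plate and treated with one concentration of compound for 48 hours. Values below 10 were considered active.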 Activity calls are given as the source filed them.

The test system of the experiment is SK-MEL-2 melanoma. Briefly: NCI-60 one-dose screen, 48 h (100 = growth as untreated, 0 = no growth, -100 = all killed). To be noted: 10 µM unless noted. As for the experimental part: Growth inhibition of the SK-MEL-2 human tumor cell line is measured as a screen for anti-cancer activity. Cells are grown in 96 well plates and exposed to the test compound for 48 hours. Compounds are tested at a single concentration, which is 10^-5 M for most compounds. The reported endpoint is percent growth (GI% or GIPRCNT), where numbers from 0 - 100% represent growth inhibition, and numbers from -100% - 0 represent cell death. For example, a value of 40 represents 60% growth inhibition. A value of 0 means no net growth occurred over the course of the experiment. A value of -40 indicates 40% of cells at the beginning of the experiment died by the end of the experiment. A value of -100 means all cells are dead at the end of the experiment.
NCI-60 Human Tumor Cell Lines Screen was performed using the standard one-dose NCI protocol, which is described in more detail at https://dtp.cancer.gov/discovery_development/nci-60/default.htm.
Compounds with GIPRCNT values below 10 were considered active. Activity score was based on GIPRCNT using the following formula: […]
Score is 0 for GIPRCNT values of 100 or above, 50 for GIPRCNT values of 0, and 100 for GIPRCNT values of -100.
For `N#C/C(=C\c1ccc(Cl)cc1)n1nnc2cc(F)c(F)cc21`, the growth is 38.6% (inactive). To `CCN(CC)CC[n+]1cc2cc(OC)c(OC)cc2c2ccc3cc4c(cc3c21)OCO4` belongs 14.8% (inactive); to `CNC(=O)c1cncc(Cn2nc(C)c(NC(=O)c3ccc(COc4ccc(C(F)(F)F)cc4C)cc3)c2C)c1`, 48.8% (inactive). To `Nc1ccccc1NC(=O)c1ccc(-n2nc(-c3ccccc3)c3ccccc32)cc1` belongs 94.3% (inactive); to `CN1CCN(C(=O)[C@]23CCC(C)(C)C[C@H]2C2=CC[C@@H]4[C@@]5(C)C/C(=C/c6cccnc6)C(=O)C(C)(C)[C@@H]5CC[C@@]4(C)[C@]2(C)CC3)CC1`, 81.5% (inactive).

With `NS(=O)(=O)c1ccc(CCN2C(=O)c3cc(Cl)c(Cl)cc3C2=O)cc1`, the growth is 96.5% (inactive). With `CCCCCN1C=C/C(=C\C(=O)n2ccc3ccccc32)c2ccccc21` the figure was 96.9% (inactive).

For the compound `C#CCNC(=O)c1cccc2c1cc(C)n2-c1nc2c(c(NCc3ccccc3)n1)CCCC2`, the growth was -38% (active). Regarding `O=C(Nc1cccc(C(=O)N2CCc3ccc(Cl)cc32)c1)c1ccco1`, the growth was 25.8% (inactive). With `O=C1c2ccc3c4c(ccc(c24)C(=O)N1CCCNCc1ccccc1F)C(=O)N(CCCNCc1ccccc1F)C3=O`, the growth was -82.9% (active). To `CN(C)c1ccc(C2C(C#N)=C(/N=C/c3ccccc3)Oc3c2ccc2ccccc32)cc1` (stereo not given) belongs 70.8% (inactive). Take `CCOC(=O)C1=C(C)NC(SCc2cc(=O)oc3ccc(F)cc23)=N[C@@H]1c1cccc2ccccc12`: the growth was 85% (inactive).

Regarding `C=C1C(=O)O[C@H]2[C@H]1CC/C(CNC(=O)/C=C/c1cccc(OC)c1)=C\CC[C@@]1(C)O[C@@H]21`, the growth was 55.6% (inactive). Turning to `COC(=O)N[C@H]1CCc2c(Cl)c(OC)c(OC)c(OC)c2-c2ccc(SC)c(=O)cc21`, the growth is 42.4% (inactive). To `CCOC(=O)c1ccc2c(c1)ncn2-c1ccc(NC(=O)Nc2cccc(C)c2)cc1` belongs 85.4% (inactive); to `O=C(N/N=C/c1ccc(Oc2ccccc2)cc1)c1cnn2c1NC(c1ccccc1)C2` (stereo not given), 4.54% (active). With `Cn1nc(CC#N)c2c(=N)n(N)cnc21` the figure was 113% (inactive); with `O=C1Nc2cc(-c3ccc(NS(=O)(=O)c4ccccc4)cc3)ccc2/C1=C/c1ccc[nH]1`, 112% (inactive). For the compound `Cc1ccc(-n2nc3c(c(C#N)c2=O)CC(c2ccccc2[N+](=O)[O-])C([N+](=O)[O-])=C3O)cc1` (stereo not given), the growth was 98.8% (inactive). For the compound `CC[C@]12C=CCN3CC[C@@]4(c5cc(NC(=O)CCC(=O)O[C@H]6CC[C@H]7[C@@H]8CCC9=CC(=O)CC[C@@H]9[C@H]8CC[C@]67C)c(OC)cc5N(C)[C@H]4[C@@](O)(C(=O)OC)[C@@H]1OC(C)=O)[C@@H]32`, the growth was 81.9% (inactive). Regarding `Cc1nc2ccc(Cl)cn2c1-c1nnc(SCc2ccc([N+](=O)[O-])cc2)o1`, the growth is 84.9% (inactive). With `Cc1nc2sccn2c1-c1nc2sccn2c1/C=C1/C(=O)Nc2ccccc21` the figure was 61% (inactive); with `COc1ccc2c(c1)oc1c(C)c3c(c(C)c12)C(=O)N(N)C3=O`, 93% (inactive); with `Cc1nnc2c(Cc3ccccc3)nc3ccccc3n12`, 110% (inactive).

For `CC(c1ccccc1)C(C(=O)c1ccccc1)c1ccccc1` (stereo not given), the growth is 85.1% (inactive). `COc1ccccc1NS(=O)(=O)c1cccc(C(=O)Nc2ccc(Br)cc2)c1`: the growth was 57.7% (inactive). With `COc1cc(/C=C\c2cc(/C=C\c3ccc(O)c(OC)c3)n(C(=O)COc3ccccc3)n2)ccc1O` the figure was -18.7% (active); with `NC1[C@H](c2c[nH]c3ccccc23)c2c([nH]c3ccccc23)[C@H]1c1c[nH]c2ccccc12` (stereo not given in full), 98.2% (inactive); with `CCCCCC(=O)Oc1ccc(/C(=C(\C)c2ccccc2)c2ccc(OCCN3CCCCC3)cc2)cc1`, 81.3% (inactive).

For `CCN1C(=O)N(CC)C2Nn3c(s/c(=C\c4ccc(OC)cc4)c3=O)=NC21` (stereo not given), the growth was 51.9% (inactive).

With `O=C1c2c(c3c4cccc(F)c4[nH]c3c3ccc4ccccc4c23)C(=O)N1O`, the growth is 51.5% (inactive). To `COc1cc2c(c(O)c1Cl)C(=O)c1c(O)cc(C[C@H](C)O)cc1[C@H]2[C@H]1c2cc(C[C@H](C)O)cc(O)c2C(=O)c2c1cc(OC)c(Cl)c2O` belongs -31.6% (active). As to `COc1ccc(-c2nc([C@@H](C)Sc3nc(N)cc(N)n3)c(C)s2)cc1OCCN1CCOCC1`, the growth was 104% (inactive). Consider `N#Cc1c(NC(=O)NCc2ccccc2)sc2c1CCCCC2`, for which the growth is 39.1% (inactive). With `COCc1cnccc1NC1CCCCCC1` the figure was 107% (inactive). As to `C/C=C(\C)C(=O)NC1=CC[C@@]2(C)C(=CCC3C2CC[C@@]2(C)C3CC[C@@H]2C(C)N(C)C)C1=O` (stereo not given in full), the growth was 86.5% (inactive). To `COc1ccc(C(=O)c2cc(C)c(OC)c(C)c2)c(OC)c1NC(C)=O` belongs 26% (inactive). With `CCCCCOc1ccc(/C=N/Nc2cc(C)nc3ccc(Cl)cc23)cc1` the figure was 93.1% (inactive); with `Cc1cc2nc3c4cc([N+](=O)[O-])ccc4n(CCN(C)C)c3nc2cc1C`, -56.5% (active); with `N#Cc1c(-c2cccc([N+](=O)[O-])c2)nc(SCC(=O)c2ccc(Cl)cc2)[nH]c1=O`, 110% (inactive).
